# Test results from PubChem BioAssay AID2071 (Sanford-Burnham Center for Chemical Genomics, 2009).
# Screen size: about 280,000 compounds; about 1,700 (0.61%) were called active. Cut-off read from the data, not from the text of the source: active = inhibition mostly above about 24% (no sharp cut-off); inactive = mostly below about 32%. This excerpt belongs to a sample that is enriched for actives.
# Assay: NALP1 inflammasome inhibitors in reconstituted yeast, colorimetric, S. cerevisiae, triplicate retest (AID 2071)
# Conditions: S. cerevisiae NALP1/ASC/caspase-1 growth, X-gal OD620, 72 h, stronger effect = higher value
compound,measurement,setting,value
COc1ccc(S(=O)(=O)Nc2ccc(S(=O)(=O)N3CCCCC3)cc2)cc1OC,inhibition,at 10 µM unless noted,22.8% (inactive)
COc1ccc(S(=O)(=O)Nc2ccc3c(c2)OCO3)cc1Cl,inhibition,at 10 µM unless noted,27.9% (active)
CNS(=O)(=O)c1ccc(NC(=O)Nc2ccc3c(c2)OCO3)cc1,inhibition,at 10 µM unless noted,-4.3% (inactive)
Cc1cc(N=Nc2ccc3ccccc3c2)ccc1O,inhibition,at 10 µM unless noted,1.2% (inactive)
CC[C@]1(c2ccccc2OC)C(=O)N(C(=O)OC)N1C(=O)OC,inhibition,at 10 µM unless noted,34.1% (inactive)
CCOC(=O)C1(Cc2ccccc2C)CCCN(C(=O)CN2C(=O)CSC2=O)C1 (configuration not stated),inhibition,at 10 µM unless noted,20% (inactive)
O=C(NC(=S)N1CCCCC1c1cccnc1)c1ccccc1 (configuration not stated),inhibition,at 10 µM unless noted,-18% (inactive)
CCn1c(=N)n(CC(=O)c2cccc(OC)c2)c2ccccc21,inhibition,at 10 µM unless noted,31.5% (active)
COc1ccc2cc(C(=O)O)n(CC(=O)c3ccccc3)c2c1,inhibition,at 10 µM unless noted,14% (inactive)
CCCn1c(=N)n(CC(=O)c2ccc(Cl)c(Cl)c2)c2ccccc21,inhibition,at 10 µM unless noted,23.1% (inactive)
O=C(Nc1cccc2c1CCCC2)C1CCN(C(=O)NC2CCCCC2)CC1,inhibition,at 10 µM unless noted,-14.2% (inactive)
Cc1ccccc1NC(=O)C1CCN(C(=O)NC2CCCCC2)CC1,inhibition,at 10 µM unless noted,40.8% (active)
Cc1cccc(NC(=O)C2CCN(C(=O)NC3CCCCC3)CC2)c1,inhibition,at 10 µM unless noted,3.7% (inactive)
O=S(=O)(Oc1ccccc1C(=S)N1CCOCC1)c1ccc(Cl)cc1,inhibition,at 10 µM unless noted,1.2% (inactive)
Cc1ccc(OCc2cc(C(=O)N(C)CCn3ccnc3C)no2)cc1C,inhibition,at 10 µM unless noted,5.1% (inactive)
COc1cc(N2C(=O)CSC2=S)cc(OC)c1OC,inhibition,at 10 µM,52.7% (active)
same,inhibition,"triplicate retest, at 20 µM",57.6%
Cc1cc(=O)cc(C)n1-c1ccc(Cl)c(Cl)c1,inhibition,at 10 µM unless noted,-5.9% (inactive)
CC(C)N1C(=S)SC(C)(C)C1n1oc(=O)n(-c2ccc(Cl)c(Cl)c2)c1=O (configuration not stated),inhibition,at 10 µM unless noted,0.9% (inactive)
CCOc1cccc(/C=N/N2C(=O)CSC2=S)c1O,inhibition,at 10 µM unless noted,-14.2% (inactive)
COc1ccc(N2C(=O)CNC2=S)cc1,inhibition,at 10 µM unless noted,-21.9% (inactive)
COc1ccc(CCN=C2SCC(=O)N2C)cc1OC,inhibition,at 10 µM unless noted,2.2% (inactive)
O=C1CSC(=S)N1c1ccc(O)cc1,inhibition,at 10 µM,76.7% (active)
same,inhibition,"triplicate retest, at 20 µM",95.9%
COc1cccc(C2SCC(=O)N2c2cccc(C)c2)c1OC (configuration not stated),inhibition,at 10 µM unless noted,9.2% (inactive)
O=C1CSC(=S)N1c1ccc(Cl)c(Cl)c1,inhibition,at 10 µM unless noted,44.2% (active)
Cc1cccc(Nc2nc(-c3ccccc3)cs2)n1,inhibition,at 10 µM unless noted,19.1% (inactive)
CCOc1ccccc1NC(=S)N1CCN(c2cccc(C)c2C)CC1,inhibition,at 10 µM unless noted,4.9% (inactive)
CC(C)c1ccc2oc(=O)cc(CN3CCN(Cc4ccccc4)CC3)c2c1,inhibition,at 10 µM unless noted,8.7% (inactive)
Cc1cc(Cl)nc(NC(=O)Nc2cccc(Cl)c2)n1,inhibition,at 10 µM unless noted,22.5% (inactive)
O=c1c(-c2cccc(Cl)c2)c[nH]n1-c1ccccc1,inhibition,at 10 µM unless noted,17% (inactive)
CCCn1c(C(C)Nc2nc(-c3ccc(C)cc3)cs2)nc2cc(Cl)c(N3CCCCC3)cc21 (configuration not stated),inhibition,at 10 µM unless noted,14.5% (inactive)
Cn1c(CSCC(=O)Nc2ccccc2)nnc1SCc1ccccc1,inhibition,at 10 µM unless noted,38.6% (active)
Cn1c(CC(=O)Nc2ccccc2)nnc1SCC(=O)c1ccccc1,inhibition,at 10 µM unless noted,9.9% (inactive)
O=C(CSCc1ccccc1)Nc1ccccc1,inhibition,at 10 µM unless noted,8.9% (inactive)
CCOC(=O)Nc1ccc2c(c1)N(C(=O)CCCl)c1ccccc1[S@]2=O,inhibition,at 10 µM unless noted,8.9% (inactive)
O=C(CCCN1C(=O)/C(=C/c2cccs2)SC1=S)Nc1ccc(O)cc1,inhibition,at 10 µM unless noted,5% (inactive)
Cc1cccc(C)c1NC(=O)C(c1ccccc1)N1CC(=O)Nc2ccccc21 (configuration not stated),inhibition,at 10 µM unless noted,19.2% (inactive)
Cc1cccc(C)c1NC(=O)N1CC(C)OC(C)C1 (configuration not stated),inhibition,at 10 µM unless noted,5.2% (inactive)
Cc1cccc(C)c1NC(=O)C(Cl)C(=O)c1ccccc1 (configuration not stated),inhibition,at 10 µM,50.4% (active)
same,inhibition,"triplicate retest, at 20 µM",80.1%
CCc1ccc(NC(=O)COC(=O)c2cccs2)cc1,inhibition,at 10 µM unless noted,8.1% (inactive)
Cc1nc2cc(NCc3cccs3)ccc2n1C,inhibition,at 10 µM unless noted,1.9% (inactive)
Cc1nc2cc(NC(=O)NC3CC3)ccc2n1C,inhibition,at 10 µM unless noted,29.1% (active)
Cn1c(CCN2CCCCCC2)nc2cc(NC(=O)Nc3ccccc3)ccc21,inhibition,at 10 µM unless noted,19.6% (inactive)
CCCOC1CCCN(C(=O)c2cc(COc3cncc(Cl)c3)on2)C1 (configuration not stated),inhibition,at 10 µM unless noted,-85.7% (inactive)
Cc1ccc(C)c(N2CCN(C(=O)CCCCCn3c(=S)[nH]c4ccc(N5CCOCC5)cc4c3=O)CC2)c1,inhibition,at 10 µM unless noted,-12.8% (inactive)
CCOc1ccc(NC(=O)CCCCCN2C(=O)[C@@H]3Cc4ccccc4CN3C2=O)cc1,inhibition,at 10 µM unless noted,12.6% (inactive)
Cc1ccc(Cn2c(C)c3cnn(CC(=O)NCc4ccccn4)c(=O)c3c2C)cc1,inhibition,at 10 µM unless noted,-2.5% (inactive)
CNC(=O)/C(C#N)=C/c1c(F)cccc1Cl,inhibition,at 10 µM unless noted,46.8% (active)
N#C/C(=C\c1ccccc1C(F)(F)F)C(=O)Nc1ccccc1F,inhibition,at 10 µM unless noted,40.5% (inactive)
Cc1[nH]c2ccccc2c1/C=C(/C#N)C(=O)NC(C)C,inhibition,at 10 µM unless noted,0.1% (inactive)
O=C(Nc1cccc2cccnc12)c1cccc(N2C(=O)CCC2=O)c1,inhibition,at 10 µM unless noted,15.2% (inactive)
N#Cc1ccc(C(=O)Nc2cccc3cccnc23)c(F)c1,inhibition,at 10 µM unless noted,40% (active)
O=C(Nc1cccc2cccnc12)c1cccc(Cl)c1,inhibition,at 10 µM unless noted,0.8% (inactive)
O=Cc1c(Nc2ccccc2Cl)nc2ccccn2c1=O,inhibition,at 10 µM unless noted,13.8% (inactive)
Cc1ccc(CCn2c3c(c4ccccc42)CN(C)CC3)cn1,inhibition,at 10 µM unless noted,39.6% (active)
COc1cc(Br)c(-c2sc(Nc3ccccc3)n[n+]2-c2ccccc2)cc1OC,inhibition,at 10 µM unless noted,-1.9% (inactive)
Cc1ccccc1Nc1nc(-c2cccnc2)cs1,inhibition,at 10 µM unless noted,16.4% (inactive)
COc1nnc(-c2ccc(C)c(S(=O)(=O)N(C)C)c2)c2ccccc12,inhibition,at 10 µM unless noted,17.5% (inactive)
Cc1ccc(Nc2nnc(SCC(=O)c3cc4ccccc4o3)s2)cc1C,inhibition,at 10 µM unless noted,5% (inactive)
CCCc1nc2ccccc2c(C(=O)OCC(=O)c2ccc3c(c2)NC(=O)CO3)c1CC,inhibition,at 10 µM unless noted,-1.4% (inactive)
CCc1ccc(Nc2nnc(SCC(=O)c3ccc4c(c3)NC(=O)CO4)s2)cc1,inhibition,at 10 µM unless noted,39.5% (active)
COc1ccc(C(=O)/C=C/c2cccnc2)c(OC)c1,inhibition,at 10 µM unless noted,-90.5% (inactive)
COc1ccc(O)c(/C=N/N=C/c2cccc([N+](=O)[O-])c2)c1,inhibition,at 10 µM unless noted,14.9% (inactive)
Cc1ccc(O)c(CNc2nc3ccccc3[nH]2)c1,inhibition,at 10 µM unless noted,10.8% (inactive)
COCC1CCN(C(=O)C2CCC(=O)N(Cc3cccc(C(F)(F)F)c3)C2)CC1 (configuration not stated),inhibition,at 10 µM unless noted,2.8% (inactive)
